Screening results from PubChem BioAssay.
p53ts 32C tox: p53ts cell cytotoxicity, permissive temperature | Potency, µM (titrated, usually from 46.1 µM), hits mostly cytotoxic | H1299-p53A138V at 32C, ATP luminescence viability, 24 h | 0.93% of 130,000 active | AID 924; further: nearly all actives have a fitted effect of over 55% in size
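ATP-content luminescence (ATPlite) read-out after 24 h compound exposure at 32C in H1299-p53A138V cells (600/well). Tested up to 46 uM. Normalized to DMSO (0%) and 100 uM tamoxifen (100% killing); Hill-fit AC50.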
CRE-bla Fsk: alters forskolin-stimulated CRE reporter signaling in CHO cells. CHO CRE-bla reporter (cAMP response element driving beta-lactamase), forskolin EC10, beta-lactamase ratio. AID 662. 2.5% of 71,000 active. Potency, µM (series often up to 38.2 µM), usual class: activators; active means well fitted activation curve with a large enough effect in the signal ratio, with a control signal flat, not every such curve was filed as active; inconclusive means small, poorly fitted or top-dose-only effect, or effect the other way, or a change in a side signal; the % refers to the signal ratio
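qHTS titration format; CRE-bla CHO reporter; stimulus EC10 NKH 477, a water-soluble forskolin. Read: CCF4 460/530 nm ratio. Potency expressed as AC50 for activators or inhibitors.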
Imprint erasure: induces erasure of genomic imprints in mouse ES cells. mouse ES Peg3-LacZ reporter, beta-gal luminescence, 40 h. Potency, µM (doses to about 60.7 µM), usual class: activators. 0.02% of 110,000 active
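Gelatin-coated wells received 300 freshly trypsinized female ES cells with a Peg3LacZ-Neo reporter on the maternal allele, then incubated 40 hours at 37C. BetaGlo was added for 5 minutes at room temperature before a single luminescence read.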
IkB sig inh: IkB pathway inhibition in ABC-DLBCL cells; ABC-DLBCL IkBa-CBG/CBR dual luciferase ratio, 4 h; response scale: scaled: untreated 0%, proteasome inhibitor 100%; Potency, µM (titrated, usually from 57.1 µM); 0.04% of 110,000 active; AID 445; active means well fitted curve in the direction sought with a large enough effect in the signal ratio, not every such curve was filed as active; inconclusive means small, poorly fitted or top-dose-only effect, or a change in a side signal; the % refers to the signal ratio;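 further: the direction sought is a rising ratio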
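Luminescence ratio of IκBα-fused green versus native red beetle luciferase in OCI-Ly3 cells, 4 h post-doxycycline with compound; red signal alone, scaled from basal (0%) to zero light (-100%), flagged nonspecific or cytotoxic effects.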
p53ts 39C kill: cytotoxicity in p53ts cells at nonpermissive temperature | H1299-p53A138V viability at 39C, ATP luminescence, 24 h | Potency, µM (series often up to 46.1 µM), most hits filed as cytotoxic | 1.5% of 130,000 active | AID 902; further: nearly all actives have a fitted effect of over 55% in size
Large screens that a line does not name were inactive. Sampled rows, rich in hits. Any-hit rate of the full collection: about 3%. Unless noted, the call rests on the fitted dose curve; in most records, active means well fitted curve in the direction sought with a large enough effect; inconclusive means small, poorly fitted or top-dose-only effect, or another doubt; inactive means no such curve, though single readings can be large; an effect the other way counts as inactive or inconclusive.

O=C(Nc1ccc(NC(=O)c2cc3ccccc3o2)cc1)c1ccccc1	none (no result: CRE-bla Fsk)
COc1ccc(CNc2nc(-c3cccc(C#N)c3)nc3ccccc23)c(OC)c1	CRE-bla Fsk 2µM
CCOc1cccc(NC(=O)C2CC(=O)N(C)C(=Nc3cccc(OC)c3)S2)c1 (centres undefined)	p53ts 32C tox inconclusive, p53ts 39C kill 12.6µM (no result: CRE-bla Fsk)
Cc1cc2c(C)nc(-c3ccccc3)nc2o1	CRE-bla Fsk 0.398µM
COc1ccc(-n2c(-c3ccccc3F)nc3c(cnn3-c3ccc(C)cc3)c2=O)cc1	IkB sig inh inconclusive (no result: CRE-bla Fsk)
CCOC(=O)c1c(C)[nH]c(C)c1S(=O)(=O)N(C)CC(=O)Nc1cccc(Cl)c1C	none (no result: CRE-bla Fsk)
COc1ccc2c(c1)c1c(c(=O)n(Cc3ccccc3)c(=O)n1Cc1ccccc1)n2C	none (no result: CRE-bla Fsk)
Cc1nn2c(=O)cc(COC(=O)c3cccc(NC(=O)c4ccc(C(C)(C)C)cc4)c3)nc2s1	p53ts 32C tox 2.51µM, IkB sig inh inconclusive, p53ts 39C kill 2.51µM (no result: CRE-bla Fsk)
Brc1ccccc1-c1nc(-c2ccccc2)no1	p53ts 32C tox 13µM, CRE-bla Fsk inconclusive, p53ts 39C kill inconclusive
COc1ccc(/C=C/c2nc(C#N)c(N3CCCCC3)o2)cc1OC	none (no result: CRE-bla Fsk)
Cc1ccc(-n2ncc3c(NC4CCCC4)ncnc32)cc1	p53ts 32C tox 12.6µM, p53ts 39C kill inconclusive (no result: CRE-bla Fsk)
COC(=O)c1ccc(OCC2c3cc(OC)c(OC)cc3CCN2C(=O)C(C)C)cc1 (centres undefined)	p53ts 39C kill inconclusive (no result: CRE-bla Fsk)
COc1ccc(CNc2nc(-c3ccc(C(=O)N(C)C)cc3)nc3ccccc23)c(OC)c1	CRE-bla Fsk 1µM
O=C(NC1=NCCS1)c1cc2ccccc2o1	p53ts 32C tox 5.01µM, CRE-bla Fsk inconclusive, IkB sig inh inconclusive, p53ts 39C kill 5.01µM
C=CCn1c(SCC(=O)N2CCOCC2)nc2sc3c(c2c1=O)CCCC3	CRE-bla Fsk inconclusive
COc1cccc(-c2ccc3c(N)c(C(=O)c4ccc(Br)cc4)sc3n2)c1	p53ts 32C tox inconclusive, p53ts 39C kill 13µM (no result: CRE-bla Fsk)
Cc1ccc(CSc2nnc([C@@H](N)C(C)C)o2)cc1	none (no result: CRE-bla Fsk)
COc1ccc(-n2nnc(-c3nc(-c4ccc5c(c4)OCO5)no3)c2C)cc1Cl	none (no result: CRE-bla Fsk)
CC(=O)S[C@@H]1CC2=CC(=O)CC[C@@]2(C)[C@H]2CC[C@]3(C)[C@H](CC[C@@]34CCC(=O)O4)[C@H]12	none (no result: Imprint erasure)
c1cncc(-c2nnc(-c3cccs3)o2)c1	none
CCOc1ccc2nc(N3CCCC(C(=O)NCCc4ccc(Cl)cc4)C3)sc2c1 (centres undefined)	IkB sig inh inconclusive, p53ts 39C kill inconclusive (no result: CRE-bla Fsk)
Cc1c2c(nc3c(C(=O)NC4CCCC4)cnn13)CCCC2	CRE-bla Fsk 2.51µM
CCN(CCCNC(=O)c1cc2cc3ccc(OC)cc3nc2s1)c1ccccc1	p53ts 39C kill inconclusive (no result: CRE-bla Fsk)
CN(C)c1ccc(-c2nc(NCc3cccnc3)c3ccccc3n2)cc1	p53ts 32C tox 5µM, CRE-bla Fsk inconclusive, p53ts 39C kill 4µM
O=C(Nc1ccc(Cl)cn1)c1cc2ccccc2o1	p53ts 32C tox 12.6µM, IkB sig inh inconclusive, p53ts 39C kill inconclusive
Cc1c(C(=O)N2CCOCC2)oc2c1-c1nn(CC(=O)NCc3cccc(Cl)c3)cc1CC2	IkB sig inh inconclusive (no result: CRE-bla Fsk)
Cc1noc(-c2ccccc2OCC(=O)Nc2cccc([N+](=O)[O-])c2)n1	IkB sig inh inconclusive (no result: CRE-bla Fsk)
COc1ccccc1Nc1nn2c(=O)c3ccc(C(=O)Nc4ccc(F)cc4)cc3nc2s1	IkB sig inh inconclusive (no result: CRE-bla Fsk)
Cc1ccc(C(CC(=O)NCC2(c3ccccc3)CCCC2)c2ccccc2)c(O)c1 (centres undefined)	IkB sig inh inconclusive, p53ts 39C kill 15.8µM (no result: CRE-bla Fsk)
COc1ccc(Oc2ncc3nc(C)c(=O)n(Cc4cccc(OC)c4)c3n2)cc1	CRE-bla Fsk 3.98µM
Cc1c(/C=N/n2cnnc2)c2ccccc2n1CCOc1ccc(Cl)cc1	CRE-bla Fsk inconclusive, IkB sig inh inconclusive
Cc1cccc(NC(=O)N2CCC(CN3CCCCCC3)CC2)c1C	none (no result: CRE-bla Fsk, Imprint erasure, IkB sig inh, p53ts 39C kill)
COc1ccc(NC(=O)c2ccc3c(=O)n4nc(Nc5ccccc5C)sc4nc3c2)cc1	none (no result: CRE-bla Fsk)
O=S1(=O)C=C(Sc2nc3cc(Cl)ccc3o2)c2ccccc21	p53ts 32C tox 10µM, CRE-bla Fsk inconclusive, IkB sig inh inconclusive, p53ts 39C kill 20µM
O=c1cc(-c2ccccc2)oc2c1ccc1ccccc12	CRE-bla Fsk inconclusive, p53ts 39C kill 32µM
Cc1cc(F)ccc1NC(=O)CCSc1nc(-c2ccco2)cc(C(F)(F)F)n1	none (no result: CRE-bla Fsk)
CCc1ccc2c(-c3cccc(Cl)c3)nc(=O)n(CC)c2n1	CRE-bla Fsk 0.79µM
CCN(CC)C(=O)CSc1nc(C)cc(-c2cccs2)c1C#N	CRE-bla Fsk inconclusive
CCOC(=O)c1c(NC(=O)c2cccs2)sc2c1CCCC2	none
CCCCN1CC(c2nc3ccccc3n2CCCCOc2cccc(C)c2C)CC1=O (centres undefined)	none (no result: CRE-bla Fsk)
CCOc1ccc(N(CC)C(=O)c2cc3c(s2)-c2ccc(Cl)cc2SC3)cc1	p53ts 39C kill 20µM (no result: CRE-bla Fsk)
COC(=O)c1ccc(CSc2nc3c([nH]c4ccccc43)c(=O)n2-c2cc(C)cc(C)c2)o1	p53ts 39C kill 15.8µM (no result: CRE-bla Fsk)
CCn1cc(S(=O)(=O)c2ccccc2)c(=O)c2cc(F)c(N3CCCCCC3)cc21	none (no result: CRE-bla Fsk, Imprint erasure, IkB sig inh, p53ts 39C kill)
CCCn1c(Nc2nc3ccccc3n2C)nc2ccccc21	p53ts 32C tox inconclusive, CRE-bla Fsk inconclusive, IkB sig inh inconclusive, p53ts 39C kill 10µM
O=c1c2ccccc2nc2sc3ccccc3n12	p53ts 32C tox inconclusive, p53ts 39C kill inconclusive
Cc1ccc(S(=O)(=O)Oc2ccc(N=Nc3ccc(-c4ccc(N=Nc5c(O)ccc6cc(S(=O)(=O)O)cc(S(=O)(=O)O)c56)c(C)c4)cc3C)cc2)cc1	CRE-bla Fsk inconclusive
CC(C)c1ccc(OCc2nc(-c3ccccn3)no2)c(Br)c1	p53ts 32C tox inconclusive, IkB sig inh inconclusive, p53ts 39C kill inconclusive
COc1ccc(Cl)cc1NC(=O)CSC1=Nc2ccccc2C2=NC(CCC(=O)NCc3ccc(F)cc3)C(=O)N12 (centres undefined)	IkB sig inh inconclusive (no result: CRE-bla Fsk)
CCCCCC[C@@H]([C@H](C)O)n1cnc2c(N)ncnc21	none (no result: Imprint erasure)
O=C(Cn1c(=O)n(-c2ccc(F)cc2)c(=O)c2sc3ccccc3c21)NC1CCCCC1	IkB sig inh inconclusive (no result: CRE-bla Fsk)
Cn1c(=O)c2c(SCc3cccnc3)nc(C3CC3)nc2n(C)c1=O	CRE-bla Fsk 3.16µM
CCOC(=O)c1c(NC(=O)c2cccs2)sc(C)c1CC	CRE-bla Fsk 12.6µM
CCCCOc1ccc(S(=O)(=O)Nc2cccc(-c3ccc(N4CCOCC4)nn3)c2)cc1	IkB sig inh inconclusive (no result: CRE-bla Fsk)
